Assay results reported in PubChem BioAssay AID504832 (National Center for Advancing Translational Sciences (NCATS), 2011).
Hit rate of the full screen: of about 310,000 compounds, about 18,000 (5.8%) were called active. Not shown: some 22% with an inconclusive outcome. This is one part of a sample in which actives are shown more often than they occur. Calls come from the whole dose curve; as a rule, active = well fitted inhibition curve with a large enough effect; inconclusive = small, poorly fitted or top-dose-only effect, or another doubt; inactive = no such curve, though single readings can be large or run the other way.

assay: Primary qHTS for delayed death inhibitors of the malarial parasite plastid, 48 hour incubation; details: P. falciparum luciferase growth in erythrocytes; series mostly up to 28.7 µM; activity change, negative = inhibition: at the top concentration
Description: The goal of this screen is to discover new antimalarial compounds that act by inhibiting the development of the apicoplast in the malarial parasite Plasmodium falciparum. The biochemical processes that make this organelle essential for erythrocytic stage parasites are not well understood. However, antibiotics such as azithromycin and tetracycline, which target the apicoplast translational machinery, have a potent antimalarial effect.
We have developed a cell-based assay that measures parasite growth based on the expression of an integrated copy of a firefly luciferase reporter. To detect small molecules that cause this "delayed death" phenotype, erythrocytes infected with the luciferase-expressing parasites were incubated with compounds for either one or two generations, corresponding to 48 and 96 hours, respectively. Compounds that inhibit parasite growth in the second generation, but not the first, should be enriched in antimalarials that target the apicoplast. Growth inhibition is detected by a decrease in luciferase activity.
Assay Provider: David Fidock and Eric Ekland, Columbia University
Keywords: NIH Roadmap, MLPCN, MLI, MLSMR, qHTS, NCGC, qHTS, malaria, luciferase, viability
Four microliters of culture medium (RPMI 1640 with 0.5% w/v Albumax (GIBCO), 24 mM sodium bicarbonate and 10 ug/mL gentamycin) were dispensed by a Multi-drop Combi into white solid 1536-well plates (Grenier) and 23 nL compound was added by a pin tool. Four microliters of infected erythrocytes (2% hematocrit, 0.1% parasitemia final concentration) in culture medium were dispensed and the plates incubated for 48 hours at 37 C in 5% CO2. Two microliters of luciferase detection reagent was added and luminescence was detected by a ViewLux (PerkinElmer) reader.
% is set by controls: 0 for no effect and ±100 for the full control effect; potency is the fitted concentration of half-maximal effect.

Compound | activity change, negative = inhibition | Potency
Cc1ccccc1/C=C\c1nc(O)c([N+](=O)[O-])c(=O)[nH]1 | -10.1% [at 0.00184 µM] (inactive) | –
O=C(COc1ccc(Cl)cc1)NCCS(=O)(=O)N1CCN(c2ccc(F)cc2)CC1 | -29.8% (inactive) | –
CC(NC(=O)CSc1nc2c(cc1C#N)CN(C)CC2)c1ccccc1 (centres undefined) | – | 10.4 µM (active)
COc1ccc(Nc2ncnc3sc(-c4ccccc4)cc23)c(OC)c1 | -11% (inactive) | –
CC(Oc1ccc(F)cc1)C(=O)N1CCN(c2ncccn2)CC1 (centres undefined) | 4.64% (inactive) | –
O=C(NCc1ccco1)c1nc(-c2ccccc2)n(-c2ccccc2)n1 | 5.98% (inactive) | –
CCN(CC(=O)Nc1ccc(NC(C)=O)cc1)C(=O)CSC(=S)N1CCCC1 | -12.7% (inactive) | –
Cc1cccc(OCC(=O)NC2CC(C)(C)NC(C)(C)C2)c1 | 9.53% (inactive) | –
O=C(NCCc1ccc(Cl)cc1Cl)c1cc([N+](=O)[O-])c[nH]c1=O | -17.3% (inactive) | –
CC1C(=O)Nc2ccc(S(=O)(=O)N3CCN(c4ccccc4F)CC3)cc2NC1=O (centres undefined) | 10.6% (inactive) | –
COc1ccc(-c2noc(CNC(=O)C(C)Oc3ccccc3)n2)cc1 (centres undefined) | -23% (inactive) | –
COCCn1c(C)cc(C(=O)COC(=O)CNC(=O)c2ccco2)c1C | 21.6% (inactive) | –
CCCc1nn2c(=O)cc(CSCC(=O)Nc3cccc(C)c3)nc2s1 | -9.24% (inactive) | –
COc1ccc(-n2cc(CN(C)Cc3n[nH]c(=O)[nH]3)c(-c3cccc(F)c3)n2)cc1 | -3.86% (inactive) | –
Cn1c2cc(B(O)O)sc2c2cnn(Cc3ccccc3F)c(=O)c21 | – | 10.4 µM (active)
COc1ccc(S(=O)(=O)NC(C)c2ccccc2)cc1C(=O)N1CCCCC1 (centres undefined) | -18.6% (inactive) | –
Cc1ccc2nc(-c3cccc(Br)c3)cc(C(=O)Nn3cnnc3)c2c1 | 50.9% (inactive) | –
COc1ccc(/C=C/c2c(-c3cccc(C)c3)oc3ccc(-c4ccc5c(c4)OCO5)cc23)cc1 | 13.5% (inactive) | –
O=c1c2cc([N+](=O)[O-])ccc2nc2n1CCC2 | -0.017% (inactive) | –
COc1ccc(CC(NC(C)=O)C(=O)NC2CCN(C(=O)c3ccc(Cl)cc3)CC2)cc1 (centres undefined) | -15.7% (inactive) | –
O=C(CCC1CCCC1)N=C1SC2CS(=O)(=O)CC2N1Cc1ccccc1 (centres undefined) | -0.261% (inactive) | –
CCOc1ccc2c(c1)c(=O)c(S(=O)(=O)c1ccc(C)cc1)cn2CC | 3.55% (inactive) | –
O=C(Nc1cccc(C(F)(F)F)c1)c1ccc(N2CCNCC2)c([N+](=O)[O-])c1 | – | 2.62 µM (active)
CC(=O)Nc1ccc(NC(=O)CSC2=NS(=O)(=O)c3ccccc3N2)cc1 | 1.84% (inactive) | –
CCOC(=O)c1csc(NC(=O)Nc2cccc(OC)c2)n1 | 77.8% (inactive) | –

Compound | activity change, negative = inhibition | Potency
COc1ccc(CNC(=O)COC(=O)/C=C/c2ccc(S(=O)(=O)N3CCOCC3)cc2)cc1 | 2.73% (inactive) | –
Cc1cccn2c(=O)c3cc(C(=O)NCC4CCCO4)c(=N)n(Cc4ccc(F)cc4)c3nc12 (centres undefined) | – | 9.28 µM (active)
COc1ccccc1N(CC(=O)Nc1ccccc1C(=O)N1CCCC1)S(C)(=O)=O | 1.53% (inactive) | –
COc1ccccc1C(=O)N/C(=C/c1ccc2c(c1)OCO2)C(=O)Nc1cccc(C(=O)O)c1 | 26.2% (inactive) | –
Cn1c(-c2ccc(F)cc2)cc2onc(-c3ccccc3Cl)c2c1=O | 33.5% (inactive) | –
COc1ccc(CS(=O)/C(Cl)=C(/Cl)C(=O)Nc2ccc(OC)nc2)cc1 (centres undefined) | – | 9.28 µM (active)
O=C(c1ccc(Cl)c(S(=O)(=O)N2CCCCC2)c1)N1CCCCCC1 | 11.7% (inactive) | –
COc1ccc(-c2cc(C(=O)N(C)CC(=O)Nc3ccccc3Cl)c3ccccc3n2)cc1OC | – | 13.1 µM (active)
CCOc1ccc(CCNC(=O)CCc2nnc3ccc(N4CCCC4)nn23)cc1OCC | -17.1% (inactive) | –
COc1cccc(/C(C)=N/Nc2ncc(Cl)cc2Cl)c1 | 113% (inactive) | –
Cc1nnc(SCC(=O)Nc2ccc(S(=O)(=O)Nc3ccc(Cl)nn3)cc2)s1 | 19.4% (inactive) | –
O=CN1CCN(C(=O)c2ccc3c(c2)OCO3)CC1 | 12.7% (inactive) | –
CCCCN1C(=O)C(C)=C(C)C1OCCc1ccc(OC)c(OC)c1 (centres undefined) | 12.2% (inactive) | –
COc1cc(C2C3=C(CCCC3=O)OC3=C2C(=O)CCC3)ccc1OCC(=O)Nc1ccccc1 | -26.2% (inactive) | –
Cc1cc(C)n2nc(C(=O)OCC(=O)N(CCC#N)c3ccc(F)cc3)nc2n1 | 11.8% (inactive) | –
CCc1ccc(-c2cc3c(=O)n(CC(=O)NCCCN4CCN(Cc5ccccc5)CC4)nc(C)n3n2)cc1 | -3.05% (inactive) | –
O=C1c2ccccc2NC(c2ccc(-c3cccc(Cl)c3)o2)N1O (centres undefined) | 89.3% (inactive) | –
COc1ccc(CSc2nc(N3CCOCC3)c3c(c2C#N)CC(C)(C)OC3)cc1 | – | 11.7 µM (active)
CCOc1ccc(NC(=O)CCC(=O)n2nc(C)cc2C)cc1 | 11.4% (inactive) | –
CCc1ccc(OC(C)C(=O)Nc2ccc(S(=O)(=O)Nc3cc(C)on3)cc2)cc1 (centres undefined) | 9.01% (inactive) | –
CCOc1ccc(NC(=O)c2cc(C)nc3ccccc23)cc1 | 1.76% (inactive) | –
O=C(Nc1nnc(S(=O)(=O)N2CCOCC2)s1)c1cccc(Br)c1 | -13.8% (inactive) | –
CCc1nccn1CCC(=O)N1CCCC(N2CCN(c3ccccc3F)CC2)C1 (centres undefined) | -21.7% (inactive) | –
CC1CCc2sc(C(=O)N/N=C/C3CCCCC3)cc2C1 (centres undefined) | 22.2% (inactive) | –
O=C(NCCS(=O)(=O)N1CCN(c2ccc(F)cc2)CC1)c1ccc2c(c1)OCO2 | -0.0064% (inactive) | –

Compound | activity change, negative = inhibition | Potency
Cc1nc2ccc(C(=O)N/N=C/c3ccc(O)cc3)cc2[nH]1 | 4.56% (inactive) | –
CCCCCc1c(C)nc(N2CCN(Cc3ccc4c(c3)OCO4)CC2)[nH]c1=O | 4.7% (inactive) | –
Cn1c(-c2ccc(C(F)(F)F)cc2)cc2onc(-c3ccccc3)c2c1=O | 178% (inactive) | –
CC(=O)c1cccc(NC(=O)CN2C(=O)c3cccnc3Oc3ccc(Cl)cc32)c1 | – | 13.1 µM (active)
CC(C)N(C(=O)Cn1cc(S(=O)(=O)CC(=O)N2CCOCC2)c2ccccc21)C(C)C | -2.29% (inactive) | –
CC(C)(C)c1ccc(C(=O)N2CCC(C(=O)N3CCCCC3)CC2)cc1 | -7.27% (inactive) | –
CC(C)N(Cc1nnc(-c2ccc(Cl)cc2)o1)C(=O)C1=COCCO1 | -5.65% (inactive) | –
CCOc1ccc(N2CC(C(=O)NCc3ccccn3)CC2=O)cc1 (centres undefined) | -0.962% (inactive) | –
CC1(C)CC(=O)CC2(C1)NCC(c1ccccc1Cl)c1c2[nH]c2ccccc12 (centres undefined) | – | 10.4 µM (active)
Cc1cc(NC(=O)COc2ccc(Cl)cc2Cl)n(CCC#N)n1 | 59.7% (inactive) | –
C=CCn1c(N)cc(=O)nc1SCC(=O)Nc1cccc2ccccc12 | 1.48% (inactive) | –
COCCn1c(SCC(=O)Nc2cc(Cl)ccc2OC)nc2c(c1=O)SC(C)C2 (centres undefined) | – | 8.28 µM (active)
CCc1cccc(CC)c1NC(=S)NCc1ccc2[nH]c(C)cc2c1 | – | 4.65 µM (active)
CC1=C(C(=O)OCC2CCCCC2)C(c2ccc(F)cc2)NC(=O)N1 (centres undefined) | 29.1% (inactive) | –
O=C(O)[C@@H]1CCCN1c1ncnc2sc3c(c12)CCC3 | 6.15% (inactive) | –
COc1ccccc1NC(=O)C1CCN(C(=O)c2ccc(C(C)(C)C)cc2)CC1 | -1.27% (inactive) | –
Cc1ccc2c(c1)C1CN(C)CCC1N2C(=S)Nc1ccc(Cl)cc1Cl (centres undefined) | 1.06% (inactive) | –
CN(CCNC(=O)c1cc2c(-c3ccccc3F)nn(C)c2s1)C1CCCCC1 | – | 1.65 µM (active)
CCOc1ccc(N2C(=O)CC(N(O)c3ccccc3)C2=O)cc1 (centres undefined) | 59.6% (inactive) | –
CC(=O)O[C@H]1c2ccccc2-c2ccccc2[C@@H]1OC(C)=O | 23.1% (inactive) | –
c1ccc(CCn2nnnc2CN2CCN(C3CCCC3)CC2)cc1 | 16.5% (inactive) | –
O=C(Cn1nnc(-c2ccccc2)n1)NC(=O)NC1CCCC1 | 9.86% (inactive) | –
CCc1cccc(C)c1NC(=O)COC(=O)CC1CCCC1 | 22.5% (inactive) | –
COc1ccc(Nc2ncc(C(=O)N3CCN(c4ccccc4OC)CC3)c3ccccc23)cc1 | – | 11.7 µM (active)
COC(=O)c1cc(NC(=O)c2ccco2)ccc1N1CCOCC1 | 37.6% (inactive) | –

Compound | activity change, negative = inhibition | Potency
CC(NC(=O)c1ccccc1F)c1cccc2ccccc12 (centres undefined) | -5.39% (inactive) | –
Cc1ccc2nc(NC(=O)C3CSC4(C)CCC(=O)N34)sc2c1 (centres undefined) | 35.9% (inactive) | –
O=C(Nc1ccc(Br)cn1)c1ccc([N+](=O)[O-])o1 | -37.6% (inactive) | –
C=CCC(NC(=O)Cc1ccccc1)C(=O)NCCC (centres undefined) | 20.5% (inactive) | –
CC(=O)c1c(C)n(-c2ccc(N(C)C)cc2)c2ccc(OCC(N)=O)cc12 | – | 11.7 µM (active)
CC(C)[C@H](NC(=O)N1CCn2c1nc1ccccc12)C(=O)NCc1ccc2c(c1)OCO2 | -9.51% (inactive) | –
Cc1ccc(C)c2[nH]c(=O)c(CN(Cc3cccnc3)C(=S)NCc3ccco3)cc12 | – | 9.28 µM (active)
COc1ccc(CN(C)C(=O)c2cc(-c3ccc(C)cc3C)nc3ccccc23)c(OC)c1OC | – | 9.28 µM (active)
O=C(CSc1nnc(-c2ccco2)n1Cc1ccccc1)NC(=O)NCc1ccco1 | – | 10.4 µM (active)
C=C(C)COc1ccc(-c2n[nH]c(C)c2-c2ccccc2)c(O)c1 | – | 1.85 µM (active)
O=C(C1CC(=O)N(c2ccc(F)cc2)C1)N1CCN(c2ccccc2)CC1 (centres undefined) | 38.4% (inactive) | –
Cc1ccc2c(c1)C1CN(C)CCC1N2C(=S)Nc1ccc(OC(F)F)cc1 (centres undefined) | 2.27% (inactive) | –
O=C(CCN1C(=O)[C@@H]2Cc3ccccc3CN2C1=O)NCc1ccccc1 | 8.13% (inactive) | –
CCN(CC)c1ccc([N+](=O)[O-])c2cccnc12 | 7.92% (inactive) | –
CCOc1cc(/C=C/C(=O)OCC(=O)NCCN2C(=O)CSC2=O)ccc1OCC(C)C | – | 14.7 µM (active)
COc1ccc(Sc2nc(-c3ccccc3)ncc2OC)cc1 | 60.4% (inactive) | –
Cc1cc(NC(=O)COc2ccccc2C#N)no1 | 209% (inactive) | –
CCOC(=O)N1CCN(CC(=O)c2c(C)[nH]c3ccccc23)CC1 | -7.87% (inactive) | –
Cc1nonc1NC(=O)c1ccccc1Br | 11.3% (inactive) | –
O=C(Cc1c(Cl)cccc1Cl)NC1CC1 | 1.57% (inactive) | –
COc1ccc(CCNC(=O)c2c(C)nn(-c3ccccc3)c2Cl)cc1 | 17.6% (inactive) | –
COc1ccc(-c2csc(Nc3ccc(O)cc3)n2)cc1 | -28.2% (inactive) | –
Cc1ccc(Cn2nnc3c(=O)n(CC(=O)N4CCCCC4)cnc32)cc1 | 46.2% (inactive) | –
CC(=O)N1CCc2cc(S(=O)(=O)NC3CCCCC3)ccc21 | -10.2% (inactive) | –
